Assay [1] in a line: qHTS Assay for Agonists of the Thyroid Stimulating Hormone Receptor. The note with it: HEK293-CNG-TSHR cells, membrane potential dye, cAMP; measured here: parental cells max response. An excerpt:
(§1) NIH Chemical Genomics Center [NCGC]
(§2) NIH Molecular Libraries Screening Centers Network [MLSCN]
(§3) PI Name: Dr. Marvin Gershengorn, NIH
(§4) Thyroid Stimulating Hormone Receptor
(§5) TSH is an alpha/beta heterodimeric glycoprotein hormone secreted from the anterior pituitary gland which belongs to the glycoprotein hormone family. The actions of TSH are mediated by a seven-transmembrane receptor, which upon TSH binding couples preferentially to the G-alpha (s) protein (Gs), resulting in activation of adenylate cyclase and increase in cyclic adenosine 3', 5' monophosphate (cAMP). The TSH receptor (THSR) is mainly expressed in thyroid follicular cells and regulates their growth and function. Recombinant TSH is used to activate TSHR in patients with thyroid cancer receiving thyroid hormone suppression therapy and to screen for residual tumor after surgery, but it is expensive and must be administered intramuscularly. An orally active small molecule TSHR agonist would serve as an invaluable research tool for studying TSHR pharmacology and physiology, and would have multiple advantages in therapeutic settings. However, no selective small molecule agonist of the TSH receptor exists, and no small molecule screen for TSHR agonists has ever been reported.
(§6) This cell based assay utilized a cyclic nucleotide gated ion channel (CNG) as a biosensor for cAMP induction by potential TSHR agonists.
(§7) HEK 293 cells stably expressing the TSHR as well as a modified CNG were purchased from BD biosciences. Stimulation of cAMP production causes the CNG to open and subsequent membrane depolarization to occur. A fluorescent membrane potential dye (BD biosciences) was utilized to detect cAMP stimulation in TSHR cells.
(§8) The cells were maintained in DMEM medium (Invitrogen) containing 10 % FBS (Hyclone), 100 units/ml Penicillin, 100 ug/ml Streptomycin (Invitrogen), and 250 ug/ml Geneticin (Invitrogen) and 1 ug/ml Puromycin (Invitrogen) at 37C in 5% CO2. HEK 293 cells expressing CNG but without TSHR (parental cells) were used in concert to control for compounds signaling through endogenous receptors and targets of HEK 293 cells.
(§9) NCGC Assay Protocol Summary:
(§10) High Throughput Screening. Freshly passaged cells (TSHR or parental) were dispensed into 1536-well assay plates at 4 ul/well in DMEM containing phenol red (Invitrogen), 10% FCS (Hyclone), and 100 units/ml Penicillin, 100 ug/ml Streptomycin (Invitrogen) and incubated at 37 C with 5% CO2 for 20 to 36 hrs before the robotic screening. The screen was initiated by addition of 4 ul/well membrane potential dye containing 100 uM RO 20-1724 (Sigma Aldrich), followed by 60 min incubation at room temperature to allow for dye equilibration across the cell membrane. 23 nl/well compound or control was then added to the assay plates, which were incubated for additional 30 min before reading a Envision fluorescence plate reader (Perkin Elmer) in bottom-read mode for fluorescence intensity (emission at 590 nm).
(§11) Keywords: Thyroid-stimulating hormone TSH, TSHR, TSHR agonist, quantitative high throughput screening, qHTS, HTS, probe identification, CNG, cAMP, cyclic nucleotide gated ion channel PubChem
(In general: Quantitative high-throughput screening tests each substance at several concentrations.)

The target in assay [2] is Thyrotropin receptor (Homo sapiens) (UniProt P16473). The description is as above. The following applies: HEK293-CNG-TSHR cells (CNG channel as cAMP sensor), membrane potential dye, cAMP; series mostly up to 57.1 µM.
From the text: as §1, §2, §3, §4, §5, §6, §7, §8, §9, §10, §11

Drawing on PubChem BioAssay AID926 (National Center for Advancing Translational Sciences (NCATS), 2007), this text covers activation and Potency for ten molecules.

Molecules are shown by their SMILES. Where “and” joins values, the source holds several entries; their conditions need not be identical. Identical values can stand only once. Among all 73,000 compounds or so, about 350 (0.48%) were called active. Inconclusive results (about 17%) are left out. The sample holds actives, similar compounds and a random draw of the others, so the mix is not that of the screen. The call rests on the fitted dose curve; in most records, active means well fitted activation curve with a large enough effect in the main read-out, with a control signal flat (not every such curve was filed as active); inconclusive means small, poorly fitted or top-dose-only effect, or a change in a side signal; inactive means no such curve, though single readings can be large or run the other way; reference of the percent scale not stated here. A structure can be active in one record and inactive in another.
Potency means the concentration at half of the fitted maximal effect.

Chain of Thyrotropin receptor (Homo sapiens) (P16473 whole entry, looked up): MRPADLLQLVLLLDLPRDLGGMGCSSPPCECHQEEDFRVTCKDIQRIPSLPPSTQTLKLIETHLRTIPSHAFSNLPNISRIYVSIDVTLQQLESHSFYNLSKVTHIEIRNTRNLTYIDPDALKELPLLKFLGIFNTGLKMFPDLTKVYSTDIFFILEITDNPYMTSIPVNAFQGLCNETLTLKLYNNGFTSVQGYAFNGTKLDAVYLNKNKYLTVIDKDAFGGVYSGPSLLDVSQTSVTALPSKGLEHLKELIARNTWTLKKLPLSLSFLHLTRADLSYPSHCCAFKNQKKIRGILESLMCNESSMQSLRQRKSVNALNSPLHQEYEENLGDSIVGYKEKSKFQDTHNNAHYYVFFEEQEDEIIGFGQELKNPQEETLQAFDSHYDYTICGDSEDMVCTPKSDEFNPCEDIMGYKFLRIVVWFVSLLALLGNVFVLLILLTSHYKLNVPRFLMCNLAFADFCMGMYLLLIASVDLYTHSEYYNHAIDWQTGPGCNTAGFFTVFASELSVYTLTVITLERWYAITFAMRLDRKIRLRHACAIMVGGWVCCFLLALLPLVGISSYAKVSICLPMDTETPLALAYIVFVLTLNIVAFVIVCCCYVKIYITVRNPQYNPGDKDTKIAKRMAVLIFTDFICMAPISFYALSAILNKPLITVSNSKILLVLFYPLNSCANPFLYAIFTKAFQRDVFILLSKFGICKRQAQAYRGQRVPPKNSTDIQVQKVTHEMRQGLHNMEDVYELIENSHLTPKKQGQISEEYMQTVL

As for `CCOC(=O)CC1=C(C(=O)OCC)C2(C(=O)N1)C(C(=O)OC)=C(N)Oc1ccccc12` (centres undefined), the activation in assay [1] was determined as 2.69%. In addition, in assay [2], the Potency result was “inactive”.

With `Clc1cccc(Cl)c1Cl`, in assay [1], the activation was found to be 22.7%. Further, in assay [2], the Potency entry was “inactive”.

`CN=C(NC#N)NCCSCc1nc[nH]c1C`: the activation in assay [1] was 6.37% and -0.29%. Further, the Potency entry in assay [2] is “inactive”.

For `CNCC[C@H](Oc1ccc(C(F)(F)F)cc1)c1ccccc1`, in assay [2], the Potency entry was “inactive and 126 nM (active)”.

As to `CCOC(=O)C1=C(C)OC(N)=C(C(=O)OC)C12C(=O)Nc1ccc(Br)cc12` (centres undefined), the activation in assay [1] was 2.68%. Further, in assay [2], the Potency result was “inactive”.

Take `C[C@]12CC[C@H](O)C[C@@H]1CC[C@H]1[C@H]2CC[C@]2(C)C(=O)CC[C@@H]12`: the activation in assay [1] was -0.6% and 8.47% and 0.887%. Also, the Potency entry in assay [2] was “inactive”.

`Clc1ccc([C@@H]2C[C@H]3CC[C@@H]2N3)cn1`: the activation in assay [1] was found to be 5.78%. In assay [2], the Potency entry is “inactive”.

As for `C=CCN1C(=O)C2(C(C(=O)OCC)=C(N)Oc3c2c(=O)oc2ccccc32)c2ccccc21` (centres undefined), the activation in assay [1] was -2.59%. Also, the Potency in assay [2] is 1000 nM (active).

On to `C/C(=C\C=C/[C@@H](C)C(=O)O)[C@H]1CN[C@H](C(=O)O)[C@@H]1CC(=O)O`, for which the activation in assay [1] turned out to be 10.5%. Further, the Potency entry in assay [2] was “inactive”.

With `CN1[C@H]2CC(OC(=O)[C@@H](CO)c3ccccc3)C[C@H]1[C@H]1O[C@H]12` (some centres undefined), the activation in assay [1] stood at 8.99%. The Potency entry in assay [2] is “inactive”.
